The values that follow come from PubChem BioAssay.

Values without a mark were called inactive. The source made the active and inactive calls. Rule as the data show it: active = inhibition above about 42%; inactive = the rest.

In this test the target is Nuclear receptor subfamily 5 group A member 2 (Homo sapiens) (UniProt O00482). In words: NR5A2 activity suppression in reporter cells – cell-based, luminescence, confirmation (AID 651613).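 Also: HEK293T cells co-transfected with LRH-1 and StAR promoter luciferase reporter; 0% = vehicle wells and 100% = parental cells lacking receptor.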 To be noted: cell-based LRH-1 luciferase reporter, inverse agonism; at 3.6 µM; stronger effect = higher value. In general terms: In a reporter assay the amount or activity of a reporter protein is the signal.
Sequence of Nuclear receptor subfamily 5 group A member 2 (Homo sapiens) (O00482 whole entry, looked up): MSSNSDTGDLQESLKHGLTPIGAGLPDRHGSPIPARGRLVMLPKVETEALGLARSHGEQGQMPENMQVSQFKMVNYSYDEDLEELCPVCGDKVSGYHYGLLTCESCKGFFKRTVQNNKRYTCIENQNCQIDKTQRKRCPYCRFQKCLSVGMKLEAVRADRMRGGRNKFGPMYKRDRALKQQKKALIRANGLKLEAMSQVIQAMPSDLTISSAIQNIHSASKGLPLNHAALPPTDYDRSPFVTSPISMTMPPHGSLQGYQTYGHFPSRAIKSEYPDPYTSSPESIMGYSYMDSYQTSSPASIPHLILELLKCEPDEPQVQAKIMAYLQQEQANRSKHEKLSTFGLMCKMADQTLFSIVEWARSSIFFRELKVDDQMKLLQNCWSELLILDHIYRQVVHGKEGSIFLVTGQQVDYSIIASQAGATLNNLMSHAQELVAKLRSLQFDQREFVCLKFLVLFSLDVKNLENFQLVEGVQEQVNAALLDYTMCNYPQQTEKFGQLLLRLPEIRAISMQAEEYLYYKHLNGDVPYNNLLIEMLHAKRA
Take `COc1ccc(-n2c(SCC(=O)NCc3ccco3)nc3sc4c(c3c2=O)CCN(C)C4)cc1`: the inhibition – broadly, the drop in the measured response relative to a control, in per cent – is -2.89%.

Turning to `COc1ccc(NC(=O)Cn2nnc(C(=O)Nc3ccccc3C)c2N)cc1`, the inhibition is 41.4% (active).

With `Cc1cccc(C(=O)N[C@H](C(=O)Nc2ncc(C)s2)C(C)C)c1`, the inhibition was 58.7% (active).

Take `Cc1ccc(N2CC(C(=O)Nc3nc4ccc(S(C)(=O)=O)cc4s3)CC2=O)cc1` (stereo not given): the inhibition was 52.6% (active).

Take `CC(=O)c1ccc(OC(C)C(=O)OCC(=O)NCCc2ccccc2)cc1` (stereo not given): the inhibition is 47.1% (active).

With `CC(=O)C(C(C)=O)c1c(Cl)c(O)c(O)c2c(C(=O)c3ccccc3)coc12`, the inhibition is 100% (active).

For the molecule `O=C(CN1C(=O)NC2(CCCCCC2)C1=O)Nc1ccc([N+](=O)[O-])cc1`, the inhibition was 63.1% (active).

As to `CCOC(=O)c1cccc(C2=CC(=O)CC(C)(C)C2)c1`, the inhibition is 46.3% (active).

With `OCC1OC(n2cnc3c(/C=C(\O)c4ccccc4)ncnc32)C(O)C1O` (stereo not given), the inhibition is -13.9%.

In the case of `COc1cccc(C=Nc2ccc3c(c2)OCCO3)c1O`, the inhibition is -12%.

`COc1ccc(S(=O)(=O)Nc2ccc(CC#N)cc2)cc1`: the inhibition is 31.7%.

Take `COc1cccc(C(C)(O)c2nc(-c3cccc(C#N)c3)cs2)c1` (stereo not given): the inhibition is 55.2% (active).

Turning to `Cc1ccc(C)c(NC(=O)CSc2nc3c(oc4ccccc43)c(=O)n2-c2ccccc2)c1`, the inhibition is 50.3% (active).

Turning to `Cc1cc(C)c2nc(NC(=O)c3ccc([N+](=O)[O-])o3)sc2c1`, the inhibition is 50.8% (active).

For `O=C(CSc1ncn[nH]1)Nc1ccc(Cl)c(Cl)c1`, the inhibition was 45.2% (active).

As for `O=C1CC(c2cccc([N+](=O)[O-])c2)c2ccc3ccccc3c2N1` (stereo not given), the inhibition was 40.8%.

Take `COC(=O)Cc1sc(-c2ccccn2)nc1-c1ccccc1`: the inhibition is 61.7% (active).

Consider `COc1cc(OC)cc(C(=O)N[C@H](C(=O)OCC(=O)Nc2ccc3c(c2)OCO3)C(C)C)c1`, for which the inhibition was 48.1% (active).

As to `O=C(Nc1ccc(Oc2ccccc2)cc1)c1csc([C@H]2C[C@H](O)[C@@H](CO)O2)n1`, the inhibition was 56.6% (active).

As to `COc1ccc(NC(=O)C2=CC(c3ccc(OC)c(OC)c3)=NS(=O)(=O)N2C)cc1`, the inhibition is 56.3% (active).

In the case of `Cc1ccc2c(c1)Oc1ccc(NC(=O)CCl)cc1C(=O)N2`, the inhibition was 68.3% (active).

Regarding `CC(C)(Oc1ccc(Cl)cc1)C(=O)OCC(=O)NCCc1ccccc1`, the inhibition is 45.2% (active).

As to `O=C(CSC1=NC2(CCCCCC2)N=C1c1ccccc1)Nc1ccc2c(c1)OCCO2`, the inhibition was 60.2% (active).

In the case of `Cc1cc(C)c(C(N)=O)c(Nc2cccc3ccccc23)n1`, the inhibition was 2%.

`COc1ccc2c(c1)C1C=CCC1C(c1cc3c(cc1Br)OCO3)N2` (stereo not given): the inhibition was 37%.

For the molecule `CC1=C(n2nnc([N+](=O)[O-])n2)C(c2cccnc2)C(C#N)=C(N)O1` (stereo not given), the inhibition is 17.6%.

As for `CCCN(CC(=O)Nc1ccccc1C)CC(=O)Nc1ccc(Br)cc1F`, the inhibition is 58.6% (active).

Turning to `CC(=O)Nc1cc(-c2ccccc2N(C)C)cn2c(-c3ccc(S(C)(=O)=O)cc3)cnc12`, the inhibition was 49.8% (active).

For the molecule `CCCc1nc2cc(C)c(Br)c(C)n2c1Cc1ccc(OC)cc1C`, the inhibition is 48.3% (active).

In the case of `CCc1cc(=O)oc2c(C)c(OCC(=O)NC3CC(C)(C)NC(C)(C)C3)ccc12`, the inhibition is 56.7% (active).

`Cc1c(Cl)cccc1NC(=O)CSc1nnc(C)n1CC1CCCO1` (stereo not given): the inhibition was 38.1%.

On to `Cc1nnsc1S(=O)c1ccc(Br)cc1` (stereo not given), for which the inhibition was 45.4% (active).

`COc1ccc(CN(C)C(=O)CCl)cc1`: the inhibition was 53.5% (active).

Regarding `CCc1nc(SCC(=O)N2CCc3cc(OC)c(OC)cc3C2)c(C#N)cc1C`, the inhibition is 47.4% (active).

With `Cc1cc(C)c2nc(-c3cccnc3)cc(C(=O)NC(C)c3cnn(C)c3C)c2c1` (stereo not given), the inhibition was 57.6% (active).

With `COc1ccc(CCNC(=O)CSc2nc(O)c(CCC(C)C)c(=O)[nH]2)cc1OC`, the inhibition was 61.7% (active).

Regarding `CS(=O)(=O)N1CCCC(c2nc(-c3ccc(S(=O)(=O)NCc4ccccc4)cc3)no2)C1` (stereo not given), the inhibition was 54.5% (active).

`Cc1ccc(NC(=O)CSc2nsc(SCC(=O)Nc3ccc(C)cc3C)c2C#N)c(C)c1`: the inhibition was 46.1% (active).

As for `CCOC(=O)c1cc2sccc2n1CC(=O)Nc1ccc2c(c1)OCCO2`, the inhibition is 55.1% (active).

On to `COc1ccc(NC(=O)CSc2nc3nc(C)cc(C)c3c(=O)[nH]2)cc1`, for which the inhibition was 43.6% (active).
